About 83,000 compounds went through this panel and 20% of them were active in at least one assay; those are over-represented in the sample as a whole.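 Cells were grown in 96-well plates and exposed to the test compound at a single concentration for 48 hours; results are reported as percent growth, with values below 10 considered active.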 A number with no mark means an inactive call. Active and inactive are the calls of the source.
Each compound was assayed on SK-MEL-2 melanoma (assay: NCI-60 one-dose screen, 48 h (100 = growth as untreated, 0 = no growth, -100 = all killed)). Conditions: 10 µM unless noted.

| SMILES | growth |
| --- | --- |
| CC(=O)C1C(=O)C(=O)N(c2ccc(Cl)c(Cl)c2)C1=O (centres undefined) | 111% |
| NNc1ncnc2nc[nH]c12 | -7.36% (active) |
| CC1(C)CC(=O)C=C(N)C1 | 98.4% |
| O=C1Nc2ccccc2/C1=C\c1ccccc1O | 107% |
| C=CCc1cc(OC)c(OC)c(OC)c1 | 108% |
| COCC(N)=O | 95.9% |
| C/C(O)=C(/C=N/C(=S)Nc1ccccc1)C(=O)Nc1ccccc1C | 114% |
| CSc1nsc(N)n1 | 94.2% |
| c1ccc(Oc2c3ccccc3nc3ccccc23)cc1 | 39.9% |
| NC(CSSCC(N)C(=O)O)C(=O)O (centres undefined) | -8.58% (active) |
| O=C(O)c1c[nH]c2ccccc2c1=O | 95.1% |
| CC(C)N1CC(=O)N2CSCC2C1=O (centres undefined) | 115% |
| O=C(Oc1ccccc1Cl)c1ccc(Cl)cc1Cl | 109% |
| CN(C)c1ncnc2c1cnn2C | 110% |
| CC(=O)NNC(=S)/N=C\C(C(=O)c1ccccc1)=C(/O)c1ccccc1 | 110% |
| C=CC(C)C(C)(C)O (centres undefined) | 100% |
| C=COC(=O)CCOCC(CC)CCCC (centres undefined) | 96.9% |
| CCCCCCCCCCCCSC1=C(Cl)C(=O)C(OC)=C(OC)C1=O | 39.3% |
| Cc1onc(-c2c(F)cccc2Cl)c1-c1ncc(-c2ccc(Br)cc2)o1 | 74.8% |

| SMILES | growth |
| --- | --- |
| CC(=O)/C(C)=N\OC(=O)Nc1ccccc1 | 107% |
| Cc1ccc(S(=O)(=O)Oc2ccc3sc4c(CO)ccc(NCCN(C)C)c4c(=O)c3c2)cc1 | -86.6% [100 µM] (active) |
| Cc1cccc(-[n+]2noc(N)n2)c1 | 145% |
| O=C(NCc1ccccc1)c1cccc([N+](=O)[O-])c1 | 104% |
| C/C(Cc1ccccc1)=N\O | 104% |
| CCCCCC/C=C\CCCCCCCCCc1cc(O)cc(OC)c1O | -25.5% (active) |
| CC1(C)OC2C(CO)OC(n3ccc(=O)[nH]c3=O)C2O1 (centres undefined) | 96.6% |
| C/C=C/C1OCC(CC)C(CCC)O1 (centres undefined) | 102% |
| O=c1nc(Nc2cccc(Cl)c2)oc2cc(Cl)oc(=O)c12 | -14.9% (active) |
| NC(CO)(CO)c1ccccc1 | 107% |
| ClCC(Cl)[C@@H]1CC2C=CC1C2 (some centres undefined) | 112% |
| CN=S(=O)(OCCCCCOS(=O)(=NC)c1ccc(C)cc1)c1ccc(C)cc1 (centres undefined) | 94% |
| CCCCN(C=S)CCCC | 91.8% |
| CCCCCCCCCc1ccc(OC(C)=O)cc1 | 101% |
| Cc1nc(C)c(C(=O)O)cc1C(=O)O | 114% |
| CC(=O)N(CCCCCCN(C(C)=O)C(C)=O)C(C)=O | 117% [100 µM] |
| CN1CCCN(C(c2ccccc2)c2ccc(Br)cc2)CC1 (centres undefined) | 113% |
| CCOc1ccc(NC(=S)N2CCC(CCCC3CCN(C(=S)Nc4ccc(OCC)cc4)CC3)CC2)cc1 | 104% |

These compounds were tested on EKVX NSCLC in the same assay as above. Conditions: 10 µM unless noted.

| SMILES | growth |
| --- | --- |
| CC(=O)C1C(=O)C(=O)N(c2ccc(Cl)c(Cl)c2)C1=O (centres undefined) | 92.1% |
| NNc1ncnc2nc[nH]c12 | 69.7% |
| CC1(C)CC(=O)C=C(N)C1 | 60.3% |
| O=C1Nc2ccccc2/C1=C\c1ccccc1O | 56.4% |
| C=CCc1cc(OC)c(OC)c(OC)c1 | 111% |
| COCC(N)=O | 109% |
| C/C(O)=C(/C=N/C(=S)Nc1ccccc1)C(=O)Nc1ccccc1C | 96.6% |
| CSc1nsc(N)n1 | 97.4% |
| c1ccc(Oc2c3ccccc3nc3ccccc23)cc1 | 62.1% |
| NC(CSSCC(N)C(=O)O)C(=O)O (centres undefined) | 21.9% |
| O=C(O)c1c[nH]c2ccccc2c1=O | 103% |
| CC(C)N1CC(=O)N2CSCC2C1=O (centres undefined) | 105% |
| O=C(Oc1ccccc1Cl)c1ccc(Cl)cc1Cl | 94.4% |
| CN(C)c1ncnc2c1cnn2C | 102% |
| CC(=O)NNC(=S)/N=C\C(C(=O)c1ccccc1)=C(/O)c1ccccc1 | 99.4% |
| C=CC(C)C(C)(C)O (centres undefined) | 105% |
| C=COC(=O)CCOCC(CC)CCCC (centres undefined) | 110% |
| CCCCCCCCCCCCSC1=C(Cl)C(=O)C(OC)=C(OC)C1=O | 37.9% |
| Cc1onc(-c2c(F)cccc2Cl)c1-c1ncc(-c2ccc(Br)cc2)o1 | 46% |

| SMILES | growth |
| --- | --- |
| CC(=O)/C(C)=N\OC(=O)Nc1ccccc1 | 95.6% |
| Cc1ccc(S(=O)(=O)Oc2ccc3sc4c(CO)ccc(NCCN(C)C)c4c(=O)c3c2)cc1 | -66.7% [100 µM] (active) |
| Cc1cccc(-[n+]2noc(N)n2)c1 | 67.9% |
| O=C(NCc1ccccc1)c1cccc([N+](=O)[O-])c1 | 102% |
| C/C(Cc1ccccc1)=N\O | 116% |
| CCCCCC/C=C\CCCCCCCCCc1cc(O)cc(OC)c1O | 14.5% |
| CC1(C)OC2C(CO)OC(n3ccc(=O)[nH]c3=O)C2O1 (centres undefined) | 104% |
| C/C=C/C1OCC(CC)C(CCC)O1 (centres undefined) | 105% |
| O=c1nc(Nc2cccc(Cl)c2)oc2cc(Cl)oc(=O)c12 | 116% |
| NC(CO)(CO)c1ccccc1 | 113% |
| ClCC(Cl)[C@@H]1CC2C=CC1C2 (some centres undefined) | 98.3% |
| CN=S(=O)(OCCCCCOS(=O)(=NC)c1ccc(C)cc1)c1ccc(C)cc1 (centres undefined) | 95.4% |
| CCCCN(C=S)CCCC | 103% |
| CCCCCCCCCc1ccc(OC(C)=O)cc1 | 108% |
| Cc1nc(C)c(C(=O)O)cc1C(=O)O | 102% |
| CC(=O)N(CCCCCCN(C(C)=O)C(C)=O)C(C)=O | 106% [100 µM] |
| CN1CCCN(C(c2ccccc2)c2ccc(Br)cc2)CC1 (centres undefined) | 66.9% |
| CCOc1ccc(NC(=S)N2CCC(CCCC3CCN(C(=S)Nc4ccc(OCC)cc4)CC3)CC2)cc1 | 60.5% |
